Experimental data published in PubChem BioAssay (Tox21).
Results filed as inconclusive are left out. Activity calls are given as the source filed them. Unless noted, calls come from the whole dose curve; as a rule, active = well fitted curve in the direction sought with a large enough effect in the repeat runs; inconclusive = weak or mixed curves; inactive = no such curve, though single readings can be large; an effect the other way counts as inactive or inconclusive.

Experiments:
[1] = qHTS assay to identify small molecule antagonists of the vitamin D receptor (VDR) signaling pathway - cell viability counter screen (AID 743225); note: % is set by controls: 0 for no effect and ±100 for the full control effect; nearly all actives have a fitted effect of over 50% in size
Summary of the method: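 Same-well multiplex: following 16 h treatment of HEK 293T cells carrying a UAS-driven beta-lactamase reporter with compound and agonist (3 nM final), and a 2 h FRET substrate step, CellTiter-Glo was added and luminescence read after 30 min.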

[2] = qHTS assay to identify small molecule agonists of the NFkB signaling pathway - cell viability counter screen (AID 1159515; calls by dose curve; note: % is set by controls: 0 for no effect and ±100 for the full control effect; nearly all actives have a fitted effect of over 55% in size)
Summary of the method: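 5 hr compound treatment of NFkB-bla ME-180 cells (2,000/well, seeded overnight beforehand), followed by reporter substrate for 1.5 hr. CellTiter-Glo added afterward; luminescence after 30 min RT.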

[3] = qHTS assay to identify small molecule agonists of the endoplasmic reticulum stress response signaling pathway - cell viability counter screen (AID 1159517; calls by dose curve;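 note: HeLa cells carrying an ER stress response element beta-lactamase reporter; % is set by controls: 0 for no effect and ±100 for the full control effect; nearly all actives have a fitted effect of over 50% in size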)
Summary of the method: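 Counter-screen wells were identical to the reporter wells. Cells were plated at 1,500 per well and dosed for 5 hr, then read for luminescence 30 min after CellTiter-Glo addition.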

[4] = qHTS assay to identify small molecule antagonists of the retinoid-related orphan receptor gamma (ROR-gamma) signaling pathway - cell viability counter screen (AID 1159520); note: % is set by controls: 0 for no effect and ±100 for the full control effect; nearly all actives have a fitted effect of over 50% in size
Summary of the method: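 Tet-on ROR gamma CHO cells were given compounds for 2 hr, then doxycycline hyclate at 1 uM final, and incubated 16 hr at 37 C. Viability was measured as ATP content by CellTiter-Glo luminescence.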

[5] = molecular target: Nuclear receptor ROR-gamma (Homo sapiens) (UniProt P51449); experiment: qHTS assay to identify small molecule antagonists of the retinoid-related orphan receptor gamma (ROR-gamma) signaling pathway (AID 1159521; note: nearly all actives have a fitted effect of over 50% in size; note: potency is the fitted concentration of half-maximal effect)
Summary of the method: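 Inducible-expression reporter assay: doxycycline (1 uM final) switched on RORγ in CHO cells bearing a ROR response element-luciferase construct, with test compounds present from 2 h beforehand. Decreased luminescence after 16 h defined antagonist activity.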

[6] = qHTS assay to identify small molecule agonists of the AP-1 signaling pathway - cell viability counter screen (AID 1159525; calls by dose curve; note: nearly all actives have a fitted effect of over 55% in size)
Summary of the method: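 AP-1-bla ME-180 cells in Opti-MEM with 0.5% dialyzed FBS, compound exposure 5 h at 37 C in 15-point titration. Viability read in the same wells as ATP content by CellTiter-Glo luminescence, normalised to tetra-n-octylammonium bromide and DMSO controls.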

[7] = qHTS assay to identify small molecule agonists of the AP-1 signaling pathway (AID 1159526; calls by dose curve; note: % is set by controls: 0 for no effect and ±100 for the full control effect)
[8] = molecular target: Retinoic acid receptor RXR-alpha (Homo sapiens) (UniProt P19793); experiment: qHTS assay to identify small molecule agonists of the RXR signaling pathway (AID 1159527; calls by dose curve; note: % is set by controls: 0 for no effect and ±100 for the full control effect; nearly all actives have a fitted effect of over 35% in size)
Sequence of Retinoic acid receptor RXR-alpha (Homo sapiens) (P19793 whole entry, looked up): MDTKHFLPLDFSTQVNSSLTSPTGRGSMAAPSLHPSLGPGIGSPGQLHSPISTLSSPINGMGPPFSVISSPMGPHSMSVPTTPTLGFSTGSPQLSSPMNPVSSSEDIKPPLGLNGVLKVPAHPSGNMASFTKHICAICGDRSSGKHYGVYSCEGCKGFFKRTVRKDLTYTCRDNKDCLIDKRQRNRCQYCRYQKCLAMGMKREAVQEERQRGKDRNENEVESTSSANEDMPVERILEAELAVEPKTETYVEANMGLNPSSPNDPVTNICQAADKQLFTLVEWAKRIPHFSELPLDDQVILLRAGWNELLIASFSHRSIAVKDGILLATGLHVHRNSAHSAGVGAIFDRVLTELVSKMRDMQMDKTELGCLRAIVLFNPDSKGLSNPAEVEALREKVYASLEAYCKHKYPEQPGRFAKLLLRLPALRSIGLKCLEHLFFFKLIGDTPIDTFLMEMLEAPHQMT
Summary of the method: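 Compounds in DMSO were added to RXR-alpha-UAS-bla HEK 293T cells kept in 2% charcoal-stripped serum, and incubated 16 hr at 37 C with 5% CO2. Reporter signal came from a 2 hr B/G FRET substrate step.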

[9] = qHTS assay to identify small molecule agonists of the RXR signaling pathway - cell viability counter screen (AID 1159529)
Summary of the method: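 Counter screen: CellTiter-Glo luminescence. Cells: RXR-alpha-UAS-bla HEK 293T. Medium: 2% charcoal-stripped FBS. Treatment: 16 h, 37 C. Reagent incubation: 30 min, RT.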

[10] = qHTS assay to identify small molecule antagonists of the retinoid acid receptor (RAR) signaling pathway - cell viability counter screen (AID 1159551); note: nearly all actives have a fitted effect of over 35% in size; note: potency is the fitted concentration of half-maximal effect
Summary of the method: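 Seed C3RL4 cells; next day add compound, then retinol to 1 uM final; incubate 6 h at 37 C; add CellTiter-Glo; read luminescence after 30 min at RT.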

[11] = qHTS assay to identify small molecule antagonists of the retinoic acid receptor (RAR) signaling pathway (AID 1159552)
Summary of the method: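 Antagonism of retinol-induced RARE reporter activity was measured in C3RL4 cells. Exposure to compounds and 1 uM final retinol lasted 6 hr at 37 C, with luminescence as endpoint.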

[12] = qHTS assay to identify small molecule agonists of the retinoic acid receptor (RAR) signaling pathway (AID 1159553); settings: C3RL4 RARE luciferase reporter, agonist, 6 h; activation: at 73.3 µM (top of the series) unless noted; note: potency is the fitted concentration of half-maximal effect
Summary of the method: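 Activation of retinol signaling was monitored via a RARE luciferase reporter in C3RL4 cells. After 6 hr compound treatment at 37 C, detection reagent was added for 30 min at room temperature before luminescence reading.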

[13] = qHTS assay to identify small molecule antagonists of the estrogen related receptor (ERR) signaling pathway from Tox21 library - cell viability counter screen (AID 1224834); note: nearly all actives have a fitted effect of over 30% in size; note: potency is the fitted concentration of half-maximal effect
Summary of the method: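 CellTiter-Fluor fluorescence measured; ERR cells; 17.5 h compound incubation at 37 C; 30 min reagent step.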

[14] = qHTS assay to identify small molecule agonists of the endoplasmic reticulum stress response signaling pathway (AID 1159516; active = well fitted activation curve with a large enough effect in the signal ratio in the repeat runs, not every such curve was filed as active; the % refers to the signal ratio; note: % is set by controls: 0 for no effect and ±100 for the full control effect)
Summary of the method: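 Reporter HeLa cells (ESRE-beta-lactamase) underwent 5 hr compound incubation at 37 C and 5% CO2 in quantitative HTS format. Detection followed 2 hr of FRET substrate loading at room temperature.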

[15] = qHTS assay to identify small molecule antagonists of the estrogen related receptor (ERR) signaling pathway - cell viability counter screen (AID 1224818);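 note: viability measured after 17.5 h of compound exposure; % is set by controls: 0 for no effect and ±100 for the full control effect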
Summary of the method: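 In the same ERR cell assay, compound-treated wells (17.5 h, 37 C) were multiplexed with a fluorogenic viability reagent, CellTiter-Fluor, read after 30 min to flag cytotoxic substances.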

[16] = qHTS assay to identify small molecule antagonists of the estrogen related receptor signaling pathway with the pleiotropic PPARgamma coactivator (PGC) cell viability counter screen (AID 1224822; note: % is set by controls: 0 for no effect and ±100 for the full control effect)
Summary of the method: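 Compounds in DMSO, with positive and negative controls, were applied to PGC/ERR cells (2,000/well) and left 17.5 h at 37 C before CellTiter-Fluor detection.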

[17] = qHTS assay to identify small molecule antagonists of the estrogen related receptor (ERR) signaling pathway (AID 1224819)
Summary of the method: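 qHTS in ERR cells, 2,000/well, 1536 format. Cpd (DMSO) added after 6 h settle, 18 h 37 C. One-Glo luminescence, 30 min RT.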

[18] = qHTS assay to identify small molecule agonists of the estrogen related receptor (ERR) signaling pathway (AID 1224820); note: % is set by controls: 0 for no effect and ±100 for the full control effect
Summary of the method: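 Quantitative HTS of the LOPAC library used NTP ERR reporter cells treated 18 h at 37 C. Signal is luminescence after One-Glo addition and a 30 min room-temperature incubation.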

[19] = test system: estrogen-related receptor alpha (ERRalpha) with PGC-1alpha coactivator, human; experiment: qHTS assay to identify small molecule antagonists of the estrogen related receptor signaling pathway with the pleiotropic PPARgamma coactivator (PGC) (AID 1224821; calls by dose curve)
Summary of the method: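 Quantitative HTS for antagonism: PGC/ERR cells received compounds after 6 h attachment and were incubated 18 h at 37 C, with luminescence (One-Glo) as the endpoint.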

[20] = qHTS assay to identify small molecule agonists of the estrogen related receptor signaling pathway with the pleiotropic PPARgamma coactivator (PGC) (AID 1224823); note: % is set by controls: 0 for no effect and ±100 for the full control effect
Summary of the method: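 Cell-based luciferase assay in the NTP-supplied PGC/ERR line, 2,000 cells/well; 18 h compound exposure at 37 C, luminescence after One-Glo.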

Cc1cc(-n2nc3ccc(Cl)cc3n2)c(O)c(C(C)(C)C)c1
inactive: Potency [1] | Potency [2] | Potency [3] | Potency [4] | Potency [5] | Potency [6] | Potency [7] | Potency [8] | Potency [9] | Potency [10] | Potency [11] | Potency [12] | Potency [13]

C[C@@H](O)[C@H](N)C(=O)O
inactive: Potency [1] | Potency [2] | Potency [3] | activity, negative = cytotoxicity [4] -0.243% [at 19 µM] | activity change, negative = inhibition [5] 1.16% [at 19 µM] | viability change, negative = cytotoxic [6] 3.86% [at 15.8 µM] | activation [7] -7.74% [at 15.8 µM] | activation [8] 0.146% [at 15.8 µM] | activity change, negative = cytotoxicity [9] 1.63% [at 15.8 µM] | activity change, negative = cytotoxicity [10] -1.86% [at 19 µM] | activity, negative = inhibition [11] 42.8% [at 19 µM] | Potency [12] | viability change, negative = cytotoxic [13] 0.354% [at 19 µM]

COc1c(C)c2c(c(O)c1C/C=C(\C)CCC(=O)OCCN1CCOCC1)C(=O)OC2
active: Potency [5] 0.237 µM
inactive: Potency [2] | Potency [14] | Potency [6] | Potency [7] | Potency [10] | Potency [12]

COc1ccc(-c2coc3cc(O)ccc3c2=O)cc1
active: Potency [12] 0.486 µM
inactive: Potency [1] | Potency [2] | Potency [14] | Potency [6] | Potency [7] | Potency [9] | Potency [10] | Potency [11] | Potency [13]

ClCCl
inactive: Potency [1] | Potency [2] | Potency [3] | Potency [4] | Potency [5] | Potency [6] | Potency [7] | Potency [8] | Potency [9] | Potency [10] | Potency [11] | Potency [12] | Potency [13]

CCN(CC)c1ccc2c(-c3ccc(S(=O)(=O)O)cc3S(=O)(=O)[O-])c3ccc(=[N+](CC)CC)cc-3oc2c1
inactive: Potency [2] | Potency [14] | Potency [7] | Potency [8] | Potency [9] | Potency [12]
active: Potency [10] 31.6 µM | Potency [13] 22.4 µM

CNc1ccc([N+](=O)[O-])cc1
active: Potency [13] 43.4 µM
inactive: Potency [1] | Potency [2] | Potency [3] | Potency [4] | Potency [5] | Potency [6] | Potency [7] | Potency [8] | Potency [10] | Potency [11]

CC(=O)OCC=C(C)C
inactive: Potency [1] | Potency [2] | Potency [3] | Potency [4] | Potency [5] | Potency [6] | Potency [7] | Potency [8] | Potency [9] | Potency [10] | Potency [11] | Potency [12]

CC(C)(c1cc(Br)c(OCC(Br)CBr)c(Br)c1)c1cc(Br)c(OCC(Br)CBr)c(Br)c1 (stereo unspecified)
inactive: Potency [1] | Potency [2] | Potency [3] | Potency [4] | Potency [5] | Potency [6] | Potency [7] | Potency [8] | Potency [9] | Potency [10] | Potency [11] | Potency [12] | Potency [13]

COc1ccc(NC(=O)CC(C)=O)cc1
inactive: Potency [1] | Potency [2] | Potency [3] | Potency [4] | Potency [5] | Potency [6] | Potency [7] | Potency [8] | Potency [9] | Potency [10] | Potency [11] | Potency [13]

CCCC1CCC(=O)CC1
inactive: Potency [1] | Potency [2] | Potency [3] | Potency [4] | Potency [5] | Potency [6] | Potency [7] | Potency [8] | Potency [9] | Potency [10] | Potency [13]

O=c1c(O)c(-c2ccc(O)cc2O)oc2cc(O)cc(O)c12
inactive: Potency [1] | Potency [2] | Potency [3] | Potency [4] | Potency [5] | Potency [6] | Potency [7] | Potency [8] | Potency [9] | Potency [10] | outcome [15] | Potency [16]

CCC(COC(=O)CCS)(COC(=O)CCS)COC(=O)CCS
inactive: Potency [1] | Potency [2] | Potency [3] | Potency [4] | Potency [5] | Potency [6] | Potency [7] | Potency [8] | Potency [9] | Potency [10] | Potency [13]

Nc1nc(N)nc(-c2cc(Cl)ccc2Cl)n1
inactive: Potency [2] | Potency [4] | Potency [5] | Potency [6] | Potency [7] | Potency [8] | Potency [9] | Potency [10] | Potency [13]

Nc1nc2c(ncn2COCCO)c(=O)[nH]1
inactive: Potency [2] | Potency [4] | Potency [5] | Potency [6] | Potency [7] | Potency [8] | Potency [9] | Potency [10] | Potency [11] | Potency [12] | outcome [15] | Potency [17] | outcome [18] | Potency [19] | Potency [16] | outcome [20] | Potency [13]

CN1CCCCC1CCN1c2ccccc2Sc2ccc(S(C)=O)cc21 (stereo unspecified)
active: Potency [5] 29.8 µM
inactive: Potency [1] | Potency [14] | Potency [3] | Potency [6] | Potency [8] | Potency [9] | Potency [10] | Potency [12]
